# Where a name gives a salt, the structure may show the parent alone.
# System: Saccharomyces cerevisiae BY4741 SeMeCo community
# Assay: z-score of subpopulation abundance vs DMSO median, subpopulation auxotrophic for H; higher = larger share of this subpopulation than in DMSO controls
# Settings: 10 µM; 24 h; SM minimal medium; subpopulation (auxotrophy): H
# Experimental: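 Fluorescent four-plasmid SeMeCo (self-establishing metabolically cooperating S. cerevisiae BY4741 community; plasmids pH-mRuby2, pL-mWasabi, pU-eCFP, pM-TagRFP657) was grown 24 h in minimal SM medium with each Selleck FDA-approved drug at 10 µM in 384-well plates. Cells were fixed and imaged by high-content confocal microscopy. For each auxotrophic subpopulation (and the prototroph), a z-score gives the deviation from the DMSO vehicle-control population median.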
row,Structure (SMILES),z-score of subpopulation abundance
1,C[C@H]1c2cccc(O)c2C(O)=C2C(=O)[C@]3(O)C(O)=C(C(N)=O)C(=O)[C@@H](N(C)C)[C@@H]3[C@@H](O)[C@@H]21 [Doxycycline],-0.79
2,O=c1[nH]c(=O)n([C@H]2C[C@H](O)[C@@H](CO)O2)cc1I [Idoxuridine],-0.48
3,O=C(O)CCc1nc(-c2ccccc2)c(-c2ccccc2)o1 [Oxaprozin],-0.36
4,CN(C)CCCN1c2ccccc2Sc2ccc(Cl)cc21 [Chlorpromazine HCl],-0.33
5,Cc1nc(C)c(Cl)c(O)c1Cl [Clopidol],0.6
6,COc1ccccc1OCC(O)CN1CCN(CC(=O)Nc2c(C)cccc2C)CC1 (stereo not given) [Ranolazine 2HCl],0.04
7,COc1ccc(Cl)cc1C(=O)NCCc1ccc(S(=O)(=O)NC(=O)NC2CCCCC2)cc1 [Glyburide (Glibenclamide)],0.81
8,Cc1ccnc(NS(=O)(=O)c2ccc(N)cc2)n1 [Sulfamerazine],0.49
9,C#C[C@]1(O)CC[C@H]2[C@@H]3CCC4=CC(=O)CC[C@@H]4[C@H]3C(=C)C[C@@]21CC [Etonogestrel],0.15
10,C=C1CCN([C@H](C)[C@](O)(Cn2cncn2)c2ccc(F)cc2F)CC1 [Efinaconazole],11.9
11,CC(C(=O)O)c1cccc(C(=O)c2ccccc2)c1 (stereo not given) [Ketoprofen],0.99
12,CCC(C)(Oc1ccc(C2(c3ccc(OC(C)(CC)C(=O)O)cc3)CCCCC2)cc1)C(=O)O (stereo not given) [Clinofibrate],1.7
13,CC(C)Cc1ccc(C(C)C(=O)O)cc1 (stereo not given) [Ibuprofen],-0.54
14,O=c1ccc2cc(O)c(O)cc2o1 [Esculetin],3.92
15,COc1ccc2cc3[n+](cc2c1OC)CCc1cc2c(cc1-3)OCO2 [Berberine Sulfate],-0.31
16,C[C@@H](O)[C@H]1C(=O)N2C(C(=O)O)=C(S[C@@H]3CN[C@H](C(=O)Nc4cccc(C(=O)O)c4)C3)[C@H](C)[C@H]12 [Ertapenem sodium],0.48
17,Oc1ccc(Cl)c2cccnc12 [Cloxiquine],13.1
18,Cc1ccc(-c2cc(C(F)(F)F)nn2-c2ccc(S(N)(=O)=O)cc2)cc1 [Celecoxib],0.01
19,O=C(CCCN1CC=C(n2c(=O)[nH]c3ccccc32)CC1)c1ccc(F)cc1 [Droperidol],-0.5
20,"CCC(=O)Oc1ccc2c(c1)CCC1C2CCC2(C)C(OC(=O)CC)CCC12 (stereo not drawn) [Estradiol dipropionate(17-Beta-Estradiol-3,17-Dipropionate)]",-1.21

row,Structure (SMILES),z-score of subpopulation abundance
1,CO/N=C(\C(=O)N[C@@H]1C(=O)N2C(C(=O)O)=C(CSc3nnnn3C)CS[C@H]12)c1csc(N)n1 [Cefmenoxime hydrochloride],0.02
2,CCCCCCCCCC(=O)N[C@@H](Cc1c[nH]c2ccccc12)C(=O)N[C@H](CC(N)=O)C(=O)N[C@@H](CC(=O)O)C(=O)N[C@@H]1C(=O)NCC(=O)N[C@@H](CCCN)C(=O)N[C@@H](CC(=O)O)C(=O)N[C@H](C)C(=O)N[C@@H](CC(=O)O)C(=O)NCC(=O)N[C@H](CO)C(=O)N[C@@H]([C@H](C)CC(=O)O)C(=O)N[C@@H](CC(=O)c2ccccc2N)C(=O)O[C@@H]1C [Daptomycin],1.36
3,CN1CCN(CCCN2c3ccccc3Sc3ccc(Cl)cc32)CC1 [Prochlorperazine dimaleate salt],1.05
4,O=C(Nc1cc(Cl)cc(Cl)c1O)c1c(O)c(Cl)cc(Cl)c1Cl [Oxyclozanide],-2.53
5,C[C@]12CC[C@@H]3c4ccc(O)cc4CC[C@H]3[C@@H]1CCC2=O [Estrone],-0.34
6,CCN(CC)CCOc1ccc2c(c1)C(=O)c1cc(OCCN(CC)CC)ccc1-2 [Tilorone dihydrochloride],0.18
7,O=C(O)CCC(=O)Nc1ccc(S(=O)(=O)Nc2nccs2)cc1 [Succinylsulfathiazole],-1.14
8,C[C@@H](NCCCc1cccc(C(F)(F)F)c1)c1cccc2ccccc12 [Cinacalcet HCl],0.26
9,CC1(C)S[C@@H]2[C@H](NC(=O)Cc3ccccc3)C(=O)N2[C@H]1C(=O)O.CCN(CC)CCOC(=O)c1ccc(N)cc1 [Penicillin G Procaine],1.75
10,O=C1CCc2cc(OCCCCc3nnnn3C3CCCCC3)ccc2N1 [Cilostazol],0.02
11,COc1cc2c(cc1OC)C(=O)C(CC1CCN(Cc3ccccc3)CC1)C2 (stereo not given) [Donepezil HCl],0.71
12,CC[C@H]1OC(=O)C[C@@H](O)[C@H](C)[C@@H](O[C@@H]2O[C@H](C)[C@@H](O[C@H]3C[C@@](C)(O)[C@@H](O)[C@H](C)O3)[C@H](N(C)C)[C@H]2O)[C@@H](CC=O)C[C@@H](C)C(=O)/C=C/C(C)=C/[C@@H]1CO[C@@H]1O[C@H](C)[C@@H](O)[C@@H](OC)[C@H]1OC [Tylosin],2.22
13,CC[C@@H]1/C=C(\C)C[C@H](C)C[C@H](OC)[C@H]2O[C@@](O)(C(=O)C(=O)N3CCCC[C@H]3C(=O)O[C@H](/C(C)=C/[C@@H]3CC[C@@H](O)[C@H](OC)C3)[C@H](C)[C@@H](O)CC1=O)[C@H](C)C[C@@H]2OC [Ascomycin (FK520)],1.96
14,Cc1ncc([N+](=O)[O-])n1CCO [Metronidazole],0.44
15,Nc1nc2ccc(OC(F)(F)F)cc2s1 [Riluzole],-0.43
16,OCCN(CCO)c1nc(N2CCCCC2)c2nc(N(CCO)CCO)nc(N3CCCCC3)c2n1 [Dipyridamole],3.18
17,CN1CCC[C@@H]1Cc1c[nH]c2ccc(CCS(=O)(=O)c3ccccc3)cc12 [Eletriptan HBr],0.1
18,COc1cc(C(C)=O)ccc1OCCCN1CCC(c2noc3cc(F)ccc23)CC1 [Iloperidone],0.05
19,O=C(c1ccc(F)cc1)C1CCN(CCn2c(=O)[nH]c3ccccc3c2=O)CC1 [Ketanserin],-0.82
20,COc1cc(O)c(C(=O)Nc2nc(C(=O)NCCN(C(C)C)C(C)C)cs2)cc1OC [Acotiamide],0.24

# From the supplement of paper PMC8975748
